Broadly, the AC50 is the midpoint of the concentration-response curve, whichever way the signal moves.

Molecules are shown by their SMILES. Activity calls are given as the source filed them. Rule for the calls: active = hit-call score of the fitted dose curve at least 0.9, where 1 is the maximum; inactive = score below 0.9.

We go through five compounds from PubChem BioAssay (EPA / NIEHS).

Assay [1] is described as follows: ATG_CMV_CIS: Attagene CIS-FACTORIAL HepG2 Assay for human CMV (Internal Marker) (AID 2282928).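 Note: endpoint acts as a background internal control marker rather than a target.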 Particulars: HepG2 CMV promoter reporter, transcription factor profiling; actives raise or lower the signal. In short, it runs like this: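 Fluorescence intensity of RT-PCR-derived reporter fragments, resolved by capillary electrophoresis, gives the signal. HepG2 liver cells bearing transfected cis-element reporters were treated 24 h; activity in either direction was fit relative to DMSO-treated controls.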

Assay [2] is described as follows: ATG_ISRE_CIS: Attagene CIS-FACTORIAL HepG2 Assay for human Interferon Regulatory Factor 1 (IRF1) binding to an Interferon-Stimulated Response Element (ISRE) (AID 2282948). As to conditions: HepG2 ISRE cis-reporter (Attagene), mRNA transcription readout; actives raise or lower the signal. In short, it runs like this:
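Signal reflects induction or loss of ISRE-linked reporter mRNA in transiently transfected HepG2 cells after a 24 h treatment, detected by fluorescent RT-PCR fragments on capillary electrophoresis and normalised to DMSO.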

Assay [3] can be described thus: ATG_M_32_CIS: Attagene CIS-FACTORIAL HepG2 Assay for M32 Transcription Factor (Internal Marker) (AID 2282949).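 Note: background control marker of the multiplexed CIS panel rather than a real target.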 As to conditions: HepG2 Attagene cis-factorial M32 reporter, mRNA; actives raise or lower the signal. In a few lines:
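Using DMSO as baseline, bidirectional curve fits were applied to reporter mRNA signals. These came from transiently transfected HepG2 cells exposed for 24 h, with RNA analysed by RT-PCR, FAM primer extension, HpaI digestion and CE.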

For assay [4], the target named is Hepatocyte nuclear factor 6 (Homo sapiens) (UniProt Q9UBC0). Nature of the assay: ATG_HNF6_CIS: Attagene CIS-FACTORIAL HepG2 Assay for human Hepatocyte Nuclear Factor 6 (HNF6) (AID 2282952). As to conditions: HepG2 Attagene cis-factorial HNF6 reporter transcription; actives raise or lower the signal. In short, it runs like this:
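Using cis-element reporters in HepG2 liver cells, the assay tracks endogenous factor-driven transcription 24 h post-dosing. Signal comes from 6-FAM-labelled, HpaI-digested RT-PCR fragments, with gain or loss scored against DMSO.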

For assay [5], the target named is Heat shock factor protein 1 (Homo sapiens) (UniProt Q00613). Nature of the assay: ATG_HSE_CIS: Attagene CIS-FACTORIAL HepG2 Assay for human Heat Shock Transcription Factor 1 (HSE) (AID 2282953). Particulars: HepG2 HSE cis-reporter, Attagene RNA transcription; actives raise or lower the signal. In a few lines: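 Endogenous transcription factor activity captured via cis-promoter reporter units transfected into HepG2; treatment lasted 24 h. Fluorescence intensity of reporter fragments analysed with bidirectional curve fitting, DMSO baseline.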

The nature of assay [6]: ATG_RORE_CIS: Attagene CIS-FACTORIAL HepG2 Assay for human RAR-related Orphan Receptor Element (RORE) (AID 2282959). As to conditions: HepG2 Attagene cis-factorial RORE reporter, mRNA; actives raise or lower the signal. In short, it runs like this: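 Transfect HepG2 with MRTUs; treat 24 h; extract RNA; RT with oligo(dT); PCR with reporter-specific primers; 6-FAM primer extension; HpaI digest 2 h at 37 C; capillary electrophoresis. Fit vs DMSO, bidirectional.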

In assay [7] the target is Signal transducer and activator of transcription 3 (Homo sapiens) (UniProt P40763). Put plainly: ATG_STAT3_CIS: Attagene CIS-FACTORIAL HepG2 Assay for human Signal Transducer and Activator of Transcription 3 (STAT3) (AID 2282963). Particulars: HepG2, Attagene cis-factorial STAT3 reporter transcription; actives raise or lower the signal. In a few lines: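 Cis-factorial format: endogenous transcription factors in HepG2 drive transfected reporter units. After 24 h treatment, reporter RNA was reverse-transcribed, amplified, FAM-labelled and HpaI-digested before CE analysis; activity scored in both directions against DMSO.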

The nature of assay [8]: ATG_TCF_b_cat_CIS: Attagene CIS-FACTORIAL HepG2 Assay for human T-Cell-Factor with beta-catenin (TCF/b-cat) (AID 2282965). Particulars: HepG2 TCF/beta-catenin cis-reporter transcription, actives raise or lower the signal. In short, it runs like this:
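Endogenous TCF/LEF activity read as reporter transcript level via RT-PCR and capillary electrophoresis fluorescence in transfected HepG2, 24 h exposure; gain or loss of signal fitted against DMSO controls.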

The nature of assay [9]: ATG_TAL_CIS: Attagene CIS-FACTORIAL HepG2 Assay for human TAL Basal Promoter (AID 2282966).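 Note: background control endpoint measuring basal TAL promoter reporter mRNA not a specific factor.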 Particulars: HepG2 Attagene cis-factorial TAL promoter reporter; actives raise or lower the signal. In short, it runs like this: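 After 24 hours of chemical exposure, transfected HepG2 cells yielded RNA that was converted to 6-FAM-labelled, HpaI-digested reporter fragments for capillary electrophoresis. Values derive from bidirectional fitting against DMSO controls.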

Assay [10] is described as follows: ATG_TGFb_CIS: Attagene CIS-FACTORIAL HepG2 Assay for human Transforming Growth Factor (TGF) (AID 2282967). Particulars: HepG2 Attagene CIS TGFb reporter, mRNA transcription; actives raise or lower the signal. In a few lines:
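Bidirectional fitting relative to DMSO gave the endpoint. Underlying data: reporter mRNA from HepG2 cells carrying transiently transfected cis-regulated reporter constructs, harvested 24 h after dosing and analyzed by RT-PCR and capillary electrophoresis.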

Assay [11] can be described thus: ATG_VDRE_CIS: Attagene CIS-FACTORIAL HepG2 Assay for human Vitamin D Receptor Element (VDRE) (AID 2282968). Particulars: HepG2 VDRE cis-reporter transcription, actives raise or lower the signal. In short, it runs like this: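 Measures endogenous factor activity through cis-element-driven reporter transcripts in transiently transfected HepG2. Cells are treated 24 h; reporter mRNA is quantified by RT-PCR and capillary electrophoresis; fitting is bidirectional.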

In assay [12] the target is X-box-binding protein 1 (Homo sapiens) (UniProt P17861). Put plainly: ATG_Xbp1_CIS: Attagene CIS-FACTORIAL HepG2 Assay for human X-box Binding Protein 1 (XBP1) (AID 2282972). As to conditions: HepG2 XBP1 cis-element reporter, Attagene multiplex; actives raise or lower the signal. In a few lines:
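Human hepatoma HepG2, cis-element reporter system, 24 h treatment; mRNA quantified by RT-PCR/CE fluorescence; fit relative to DMSO.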

Assay [13] addresses Transcriptional activator Myb (Homo sapiens) (UniProt P10242). Put plainly: ATG_Myb_CIS: Attagene CIS-FACTORIAL HepG2 Assay for human Myeloblastosis (Myb) Proto-Oncogene Transcription Factor (AID 2282986). Particulars: HepG2 Attagene CIS-FACTORIAL Myb reporter transcription; actives raise or lower the signal. In a few lines:
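Using HepG2 liver cells bearing transiently transfected cis-promoter reporter constructs, the assay measures induction or loss of reporter mRNA after 24 hours of dosing. Detection used fluorescently labeled RT-PCR products separated by capillary electrophoresis.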

The target in assay [14] is Nuclear respiratory factor 1 (Homo sapiens) (UniProt Q16656). Nature of the assay: ATG_NRF1_CIS: Attagene CIS-FACTORIAL HepG2 Assay for human Nuclear Respiratory Factor 1 (NRF1) Orphan Gene (AID 2282987). Particulars: HepG2 NRF1 cis-element reporter, Attagene multiplex; actives raise or lower the signal. In a few lines: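 Reporter mRNA induction or loss in HepG2 cells after 24 h dosing; cis-regulated reporter constructs report endogenous transcription-factor activity. Quantified by RT-PCR/capillary electrophoresis fluorescence, DMSO-referenced.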

Assay [15] concerns the target Myc proto-oncogene protein (Homo sapiens) (UniProt P01106). Nature of the assay: ATG_Myc_CIS: Attagene CIS-FACTORIAL HepG2 Assay for human Myelocytomatosis (Myc) Proto-Oncogene Transcription Factor (AID 2282990). As to conditions: HepG2, Attagene cis-reporter transcription factor activity; actives raise or lower the signal. In short, it runs like this:
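After 24 h chemical treatment of HepG2 cells carrying multiplexed cis-regulated reporter constructs, reporter transcripts quantified by RT-PCR and capillary electrophoresis of fluorescent fragments. Gain or loss fitted against DMSO baseline.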

The nature of assay [16]: ATG_NRF2_ARE_CIS: Attagene CIS-FACTORIAL HepG2 Assay for human Nuclear Factor Erythroid 2 Related Factor 2 (NFR2) response to Antioxidant Response Elements (ARE) (AID 2282992).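 For AC50: reporter mRNA level measured by RT-PCR and capillary electrophoresis fluorescence.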 As to conditions: HepG2 Attagene ARE/NRF2 reporter, transcription factor activity; actives raise or lower the signal. In a few lines: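 Fluorescence intensity of reporter-specific cDNA fragments, separated by capillary electrophoresis, reflects mRNA induction in transfected HepG2 cells at 24 h. Activity is fitted bidirectionally, DMSO serving as baseline.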

Assay [17] can be described thus: ATG_Oct_MLP_CIS: Attagene CIS-FACTORIAL HepG2 Assay for human Octamer-Binding Transcription Factor (Oct) (AID 2282993). As to conditions: HepG2 Attagene cis-factorial Oct reporter, mRNA; actives raise or lower the signal. In a few lines:
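HepG2, transient MRTU transfection, cis promoter elements; 24 h dosing; RT-PCR/CE fluorescence read-out of reporter mRNA; fit both directions vs DMSO.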

A short description of assay [18]: ATG_TA_CIS: Attagene CIS-FACTORIAL HepG2 Assay for human TA Basal Promoter (AID 2282964). As to conditions: HepG2 Attagene CIS-factorial TA basal promoter reporter; actives raise or lower the signal. In a few lines:
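Fluorescence from labelled RT-PCR reporter fragments, separated by capillary electrophoresis, gives the signal. Cells: HepG2 transiently carrying multiple reporter units, 24 h chemical dosing. Gain or loss relative to DMSO.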

The nature of assay [19]: ATG_NF_kB_CIS: Attagene CIS-FACTORIAL HepG2 Assay for human Nuclear Factor Kappa B (NF-kB) (AID 2282991). Particulars: HepG2 Attagene cis-factorial NF-kB reporter mRNA; actives raise or lower the signal. In a few lines: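 DMSO served as negative control and baseline for bidirectional curve fitting. Transiently transfected HepG2 cells were dosed for 24 h, then reporter transcripts were measured by RT-PCR with capillary electrophoresis detection.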

Assay [20] concerns the target Cellular tumor antigen p53 (Homo sapiens) (UniProt P04637). Put plainly: ATG_p53_CIS: Attagene CIS-FACTORIAL HepG2 Assay for human p53 Transcription Factor (AID 2282994). Particulars: HepG2 p53 cis-element reporter, Attagene mRNA; actives raise or lower the signal. In short, it runs like this:
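Transiently transfected HepG2 (multiple cis reporter transcription units); exposure 24 h; reporter RNA via RT-PCR, 6-FAM extension, 2 h HpaI digest at 37 C, CE detection; DMSO baseline.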

Chain of Transcriptional activator Myb (Homo sapiens) (P10242 whole entry, looked up): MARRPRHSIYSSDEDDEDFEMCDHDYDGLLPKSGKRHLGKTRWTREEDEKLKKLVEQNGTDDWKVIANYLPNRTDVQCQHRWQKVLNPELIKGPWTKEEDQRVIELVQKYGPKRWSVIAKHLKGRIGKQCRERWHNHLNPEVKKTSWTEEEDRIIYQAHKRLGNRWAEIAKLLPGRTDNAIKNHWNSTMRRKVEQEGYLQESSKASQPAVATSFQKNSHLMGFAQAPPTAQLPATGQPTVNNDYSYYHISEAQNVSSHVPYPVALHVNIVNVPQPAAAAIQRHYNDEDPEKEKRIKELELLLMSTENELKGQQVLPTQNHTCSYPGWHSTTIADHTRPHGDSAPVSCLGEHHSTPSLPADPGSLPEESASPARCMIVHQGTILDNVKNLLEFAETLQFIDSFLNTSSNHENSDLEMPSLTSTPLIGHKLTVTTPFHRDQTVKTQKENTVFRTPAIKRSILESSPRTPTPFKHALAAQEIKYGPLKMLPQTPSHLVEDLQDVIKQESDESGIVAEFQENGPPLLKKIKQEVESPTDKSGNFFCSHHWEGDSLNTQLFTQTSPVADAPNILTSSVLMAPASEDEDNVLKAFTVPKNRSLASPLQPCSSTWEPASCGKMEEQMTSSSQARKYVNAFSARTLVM
Chain of Heat shock factor protein 1 (Homo sapiens) (Q00613 whole entry, looked up, the tested form may be a part): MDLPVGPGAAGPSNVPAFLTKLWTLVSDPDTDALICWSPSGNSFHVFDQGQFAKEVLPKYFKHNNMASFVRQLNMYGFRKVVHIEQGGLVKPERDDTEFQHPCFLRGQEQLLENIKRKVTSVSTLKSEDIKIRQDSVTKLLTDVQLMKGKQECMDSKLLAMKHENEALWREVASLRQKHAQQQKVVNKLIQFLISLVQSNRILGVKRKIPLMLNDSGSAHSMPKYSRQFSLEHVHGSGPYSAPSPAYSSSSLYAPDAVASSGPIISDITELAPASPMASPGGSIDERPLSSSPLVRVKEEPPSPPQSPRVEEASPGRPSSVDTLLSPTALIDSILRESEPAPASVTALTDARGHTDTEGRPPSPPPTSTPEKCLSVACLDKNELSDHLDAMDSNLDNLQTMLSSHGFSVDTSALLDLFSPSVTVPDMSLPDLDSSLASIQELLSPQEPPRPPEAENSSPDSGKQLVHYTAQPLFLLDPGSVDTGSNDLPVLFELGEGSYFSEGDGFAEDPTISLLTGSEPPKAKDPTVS
Chain of Myc proto-oncogene protein (Homo sapiens) (P01106 whole entry, looked up, the tested form may be a part): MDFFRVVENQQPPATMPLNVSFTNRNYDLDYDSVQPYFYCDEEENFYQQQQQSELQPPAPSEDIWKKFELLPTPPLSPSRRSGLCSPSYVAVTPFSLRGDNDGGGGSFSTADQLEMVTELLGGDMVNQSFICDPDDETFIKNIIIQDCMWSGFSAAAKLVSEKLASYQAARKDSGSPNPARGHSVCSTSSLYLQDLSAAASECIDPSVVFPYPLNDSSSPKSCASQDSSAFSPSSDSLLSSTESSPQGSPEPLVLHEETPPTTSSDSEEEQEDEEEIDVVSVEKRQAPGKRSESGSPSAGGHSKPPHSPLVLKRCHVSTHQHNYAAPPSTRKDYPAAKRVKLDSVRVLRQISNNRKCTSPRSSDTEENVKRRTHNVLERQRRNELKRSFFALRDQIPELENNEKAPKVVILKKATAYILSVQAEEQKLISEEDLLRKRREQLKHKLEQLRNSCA
Chain of Hepatocyte nuclear factor 6 (Homo sapiens) (Q9UBC0 whole entry, looked up, the tested form may be a part): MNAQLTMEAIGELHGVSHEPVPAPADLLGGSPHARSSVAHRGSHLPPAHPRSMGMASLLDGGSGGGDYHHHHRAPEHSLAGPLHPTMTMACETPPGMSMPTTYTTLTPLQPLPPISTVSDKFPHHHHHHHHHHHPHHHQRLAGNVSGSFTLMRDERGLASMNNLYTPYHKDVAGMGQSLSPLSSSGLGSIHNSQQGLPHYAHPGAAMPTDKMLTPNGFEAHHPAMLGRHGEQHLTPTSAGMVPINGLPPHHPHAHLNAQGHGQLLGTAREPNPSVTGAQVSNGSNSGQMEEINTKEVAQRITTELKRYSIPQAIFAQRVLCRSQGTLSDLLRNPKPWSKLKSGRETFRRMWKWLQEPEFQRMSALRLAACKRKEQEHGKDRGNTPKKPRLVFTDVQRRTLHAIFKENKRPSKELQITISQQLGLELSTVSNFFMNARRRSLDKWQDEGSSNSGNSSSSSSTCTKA
Chain of Cellular tumor antigen p53 (Homo sapiens) (P04637 whole entry, looked up): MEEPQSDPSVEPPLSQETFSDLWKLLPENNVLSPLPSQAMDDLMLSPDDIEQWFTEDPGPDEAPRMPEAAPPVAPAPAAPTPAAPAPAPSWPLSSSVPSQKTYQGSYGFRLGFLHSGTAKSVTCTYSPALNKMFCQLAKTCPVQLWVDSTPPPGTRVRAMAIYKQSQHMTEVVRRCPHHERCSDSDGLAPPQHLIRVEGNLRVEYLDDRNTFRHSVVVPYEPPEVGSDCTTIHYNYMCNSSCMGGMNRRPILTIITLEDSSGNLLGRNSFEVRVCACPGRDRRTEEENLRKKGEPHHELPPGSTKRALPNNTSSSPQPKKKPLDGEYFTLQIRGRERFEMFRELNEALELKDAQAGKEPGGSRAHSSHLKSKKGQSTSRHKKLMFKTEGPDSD
Chain of Signal transducer and activator of transcription 3 (Homo sapiens) (P40763 whole entry, looked up): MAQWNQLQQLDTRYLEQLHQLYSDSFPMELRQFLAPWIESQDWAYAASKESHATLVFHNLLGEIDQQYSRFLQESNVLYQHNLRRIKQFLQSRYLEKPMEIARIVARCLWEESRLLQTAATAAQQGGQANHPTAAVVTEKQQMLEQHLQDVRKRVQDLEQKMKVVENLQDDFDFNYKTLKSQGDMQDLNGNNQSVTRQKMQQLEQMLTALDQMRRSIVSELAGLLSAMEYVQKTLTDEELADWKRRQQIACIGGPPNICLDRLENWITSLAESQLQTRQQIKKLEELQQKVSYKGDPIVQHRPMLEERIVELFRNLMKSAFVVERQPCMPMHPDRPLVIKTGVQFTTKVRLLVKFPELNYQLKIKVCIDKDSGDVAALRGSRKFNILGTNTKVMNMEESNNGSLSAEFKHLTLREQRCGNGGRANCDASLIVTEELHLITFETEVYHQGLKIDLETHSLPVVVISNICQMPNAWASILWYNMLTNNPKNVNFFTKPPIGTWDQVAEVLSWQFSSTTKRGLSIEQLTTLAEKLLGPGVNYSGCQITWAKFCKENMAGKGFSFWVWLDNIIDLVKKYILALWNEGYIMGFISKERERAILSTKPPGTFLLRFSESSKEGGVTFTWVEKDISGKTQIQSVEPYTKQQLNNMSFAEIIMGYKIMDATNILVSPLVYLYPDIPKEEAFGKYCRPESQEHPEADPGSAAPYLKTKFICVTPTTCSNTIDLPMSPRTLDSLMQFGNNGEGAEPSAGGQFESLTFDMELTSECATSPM
Chain of Nuclear respiratory factor 1 (Homo sapiens) (Q16656 whole entry, looked up): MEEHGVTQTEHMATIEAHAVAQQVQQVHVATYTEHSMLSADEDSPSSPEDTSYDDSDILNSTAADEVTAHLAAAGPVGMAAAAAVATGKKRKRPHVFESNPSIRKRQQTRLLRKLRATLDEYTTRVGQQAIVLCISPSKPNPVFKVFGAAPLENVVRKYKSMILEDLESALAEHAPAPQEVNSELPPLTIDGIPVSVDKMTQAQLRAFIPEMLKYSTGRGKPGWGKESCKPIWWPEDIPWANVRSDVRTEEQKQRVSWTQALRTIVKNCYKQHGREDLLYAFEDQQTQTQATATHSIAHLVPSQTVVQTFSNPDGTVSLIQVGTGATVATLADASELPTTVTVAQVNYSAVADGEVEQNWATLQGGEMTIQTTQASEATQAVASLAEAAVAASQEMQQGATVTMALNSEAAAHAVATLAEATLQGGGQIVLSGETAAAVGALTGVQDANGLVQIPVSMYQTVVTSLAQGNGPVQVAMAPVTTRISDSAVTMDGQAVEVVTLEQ
Chain of X-box-binding protein 1 (Homo sapiens) (P17861 whole entry, looked up): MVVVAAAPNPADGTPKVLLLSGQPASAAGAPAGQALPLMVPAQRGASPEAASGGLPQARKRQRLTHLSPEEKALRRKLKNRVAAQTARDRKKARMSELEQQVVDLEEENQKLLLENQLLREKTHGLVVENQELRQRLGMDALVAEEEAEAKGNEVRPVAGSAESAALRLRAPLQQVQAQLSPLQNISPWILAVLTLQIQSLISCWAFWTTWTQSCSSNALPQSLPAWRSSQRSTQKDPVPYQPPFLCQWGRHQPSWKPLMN

As to `Cc1ccc(C)c2ccccc12`, the compound was called inactive in [1], in [2], in assay [3], in [4], in assay [5] and in [6]. Besides, the result in assay [7], in assay [8], in assay [9], in assay [10], in assay [11] and in [12] was inactive. Moreover, the compound was called inactive in [13], in assay [14], in assay [15], in assay [16] and in [17].

Turning to `CN1C[C@H](C(=O)N[C@]2(C)O[C@@]3(O)[C@@H]4CCCN4C(=O)[C@H](Cc4ccccc4)N3C2=O)C=C2c3cccc4[nH]cc(c34)C[C@H]21`, the compound was called inactive in assay [1], in [2], in assay [3], in assay [4], in assay [5] and in assay [6]. For the same compound, the outcome in assay [7], in assay [18], in [9], in [10], in assay [12] and in [13] was inactive. In addition, the outcome in [14], in [15], in assay [19], in [17] and in assay [20] was inactive. For the same compound, the values for the AC50 in assay [8], in [11] and in assay [16] were 94.2 µM (active), 0.966 µM (active) and 27 µM (active), respectively.

For the compound `N#CCCCl`, the outcome in [1], in [2], in assay [3], in assay [4], in assay [5] and in assay [6] was inactive. In addition, the call in assay [7], in assay [8], in [9], in assay [10], in [11] and in assay [12] was inactive. In addition, the compound was classed as inactive in [13], in assay [14], in [15], in assay [19], in assay [16] and in assay [17]. The compound was called inactive in assay [20].

As for `C=CC(=O)OCCO`, the compound was called inactive in assay [1], in [2], in [4], in assay [5], in assay [18] and in [8]. Moreover, the compound was classed as inactive in [9], in assay [10], in assay [13], in assay [14], in assay [15] and in assay [20]. The AC50 was 59.1 µM (active) in assay [6]; 116 µM (active) in assay [11]; 131 µM (active) in assay [12]; 17.1 µM (active) in [19]; 47.6 µM (active) in assay [16]; 100 µM (active) in assay [17].

As for `O=C=Nc1ccccc1`, the compound was classed as inactive in assay [2], in [4], in assay [5], in assay [18], in [8] and in [9]. The result in assay [10], in assay [11], in assay [12], in assay [13], in assay [14] and in assay [15] was inactive. Moreover, the compound was called inactive in assay [19], in assay [16] and in assay [17].
